# Measured values from PubChem BioAssay AID2713 (National Center for Advancing Translational Sciences (NCATS), 2010).
# “And” between values parts separate entries of the source, which are not always exact repeats. Equal values may be shown once. Results filed as inconclusive are left out. The source made the active and inactive calls.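 How the source made its calls: active means compounds raising survival of Huntington mutant striatal cells while barely changing normal control cells; inconclusive means compounds that make cell death worse; inactive means the rest.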
# Assay: qHTS Multiplex Assay to Identify Dual Action Probes in a Cell Model of Huntington: Cytotoxicity in HTT Striatal Cells
# Details: STHdhQ111/111 striatal cells, serum-free, ATP luminescence, 24 h
# Excerpt: NIH Chemical Genomics Center [NCGC] NIH Molecular Libraries Probe Production centers Network [MLPCN] MLPCN Grant: MH084839-01A1 Assay Submitter (PI): Wei Zheng NCGC Assay Overview: Huntington's disease is a neurodegenerative disorder caused by a trinucleotide repeat expansion in Exon 1 of the Huntingtin gene. The CAG trinucleotide encodes glutamine and polyglutamine expansions cause cell death in selective areas of the brain. Huntington polyglutamine repeats have the tendency to form aggregates which are observable in later stages of the disease. The exact nature of the aggregates, whether toxic, protective, or insignificant, is unclear. A stable PC12 cell line containing a gene fusion of Exon 1 of the Huntingtin gene linked to GFP under the control of the inducible ecdysone promoter were used as the cell-based model of Huntington Disease for high throughput screening. Exon 1 of the Huntingtin gene contained an expansion of 103 polyglutamines (Q103) which, when expressed, caused cell death and distinct, bright GFP aggregates. The amount of cell death and the size and intensity of GFP aggregates increased over time and induction level. The cell death were quantified with a measurement of ATP content in the cells. A maximal 40-50% of cell death was observed when the Huntington gene was induced in this cell line. We optimized this assay in a homogeneous 1536 well format. A quantitative high throughput screen (qHTS) was conducted on the PC12 cells which were induced to express the toxic fusion construct. Small molecules which prevented cell death were identified by using a luminescent ATP quantification method (Perkin Elmer's ATPlite). This assay examines influence on cytotoxicity induced by serum deprivation in normal and Huntington striatal cells.
# Freshlay passaged STHdhQ7/7 cells and mutant STHdhQ111/111 Huntington striatal cells were plated at a density of 20,000 cells/well in complete media and allowed to recover overnight at 33C. The next day, media was replaced with serum containing media or serum free media containing the compound. After 24 hours of incubation at 33 C, cells were assayed for ATP content using the Cell Titer-GLO ATP assay from Promega (cat # G7571). ATP/Toxicity Assay in Serum Free Media (SFM) (96 well plate format) 1. Plate 20,000 cells/well and incubate the cells in complete (w/serum) media overnight 2. Remove media, wash twice with PBS and add the SFM w/ or w/o the compound 3. Incubate at 33C; cells can be incubated at 39C for a more dramatic effect 4. ATP measurements after […] treatment, per kit protocol
smiles,measurement,setting,value
Cn1nnnc1Sc1ncnc2scc(-c3ccccc3)c12,viability change,"measured here: Q7/7 cells, at 30 µM",33% and 26%
same,viability change,"measured here: Q7/7 cells, at 60 µM",21% and 15%
same,viability change,"measured here: Q111/111 cells, at 60 µM",191% and 196%
same,viability change,at 30 µM,231% (active) and 240% (active)
same,viability change,"measured here: Q7/7 cells, FBS, at 30 µM",9% and 8%
same,viability change,"measured here: Q7/7 cells, FBS, at 60 µM",7% and 5%
same,viability change,"measured here: Q111/111 cells, FBS, at 30 µM",18% and 16%
same,viability change,"measured here: Q111/111 cells, FBS, at 60 µM",9% and 8%
